{"source": "PubChem BioAssay AID504339", "about": "(National Center for Advancing Translational Sciences (NCATS), 2011)", "note": "The campaign covered roughly 390,000 compounds. About 17,000 (4.4%) were called active. Where a call stands in place of a potency, no number is given. Inconclusive results (about 8%) are left out. The call rests on the fitted dose curve; in most records, active means well fitted inhibition curve with a large enough effect; inconclusive means small, poorly fitted or top-dose-only effect; inactive means no such curve, though single readings can be large or run the other way. Many of the other results were omitted from the sample, so actives are more common in it than they were. Potency means the concentration at half of the fitted maximal effect."}
{"target": "Lysine-specific demethylase 4A (Homo sapiens) (UniProt O75164)", "sequence (O75164 whole entry, looked up, the tested form may be a part)": "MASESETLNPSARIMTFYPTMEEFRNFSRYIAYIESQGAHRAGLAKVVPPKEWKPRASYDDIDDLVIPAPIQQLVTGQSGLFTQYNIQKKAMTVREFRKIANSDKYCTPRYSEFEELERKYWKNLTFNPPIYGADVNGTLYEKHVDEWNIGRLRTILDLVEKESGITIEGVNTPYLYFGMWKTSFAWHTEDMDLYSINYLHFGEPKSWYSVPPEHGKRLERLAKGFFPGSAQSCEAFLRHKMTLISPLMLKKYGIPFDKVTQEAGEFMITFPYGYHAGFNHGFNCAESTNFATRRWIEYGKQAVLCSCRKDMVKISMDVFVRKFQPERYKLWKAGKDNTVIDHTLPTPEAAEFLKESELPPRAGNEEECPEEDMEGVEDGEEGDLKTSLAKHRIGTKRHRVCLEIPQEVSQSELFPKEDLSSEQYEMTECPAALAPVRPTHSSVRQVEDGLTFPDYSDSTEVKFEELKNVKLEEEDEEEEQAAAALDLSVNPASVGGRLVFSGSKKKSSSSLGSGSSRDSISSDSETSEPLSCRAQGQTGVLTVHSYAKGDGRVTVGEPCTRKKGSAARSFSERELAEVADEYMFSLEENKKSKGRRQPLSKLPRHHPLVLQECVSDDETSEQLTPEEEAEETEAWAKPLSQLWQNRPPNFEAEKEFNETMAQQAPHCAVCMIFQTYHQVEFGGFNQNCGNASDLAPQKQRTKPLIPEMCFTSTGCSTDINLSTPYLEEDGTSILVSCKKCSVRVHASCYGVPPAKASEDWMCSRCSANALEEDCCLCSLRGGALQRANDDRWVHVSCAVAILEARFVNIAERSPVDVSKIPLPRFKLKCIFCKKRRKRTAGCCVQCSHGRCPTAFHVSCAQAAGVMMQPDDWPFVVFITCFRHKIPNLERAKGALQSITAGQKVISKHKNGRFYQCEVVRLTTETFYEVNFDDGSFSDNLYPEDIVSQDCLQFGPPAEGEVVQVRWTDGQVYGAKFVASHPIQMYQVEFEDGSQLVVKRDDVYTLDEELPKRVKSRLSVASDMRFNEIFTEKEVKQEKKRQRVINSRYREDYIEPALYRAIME", "assay": "qHTS Assay for Inhibitors of JMJD2A-Tudor Domain; further: nearly all actives have a fitted effect of over 50% in size", "settings": "AlphaScreen JMJD2A-Tudor / H3K4me3 peptide binding; series mostly up to 114 µM"}
{"smiles": "Cc1ccc2nc(COc3cccc(NC(=O)Nc4ccc(C)c(Cl)c4)c3)cc(=O)n2c1", "Potency": "inactive"}
{"smiles": "CC(=O)N1CCN(C(=O)c2cc(-c3ccc(C)o3)nc3ccccc23)CC1", "Potency": "inactive"}
{"smiles": "CN(C)CCCn1c(=O)n(Cc2ccccc2)c(=O)c2c3c(sc21)CCCCC3", "Potency": "inactive"}
{"smiles": "c1ccc(-c2ccccc2OCCN2CCCCC2)cc1", "Potency": "8.91 µM (active)"}
{"smiles": "Cc1cccc(NC(=O)CSc2nc3c(oc4ccccc43)c(=O)n2-c2ccc(F)cc2)c1", "Potency": "inactive"}
{"smiles": "CC(C)Cn1c(-c2ccc(S(=O)(=O)N3CCOCC3)cc2)csc1=Nc1cc(Cl)ccc1Cl", "Potency": "inactive"}
{"smiles": "COc1ccc(S(=O)(=O)N2CCN(c3ccc(F)cc3)CC2)cc1-c1noc(C)n1", "Potency": "inactive"}
{"smiles": "CC(=O)Nc1cccc(OCC(=O)/C=C2\\N(C)c3ccccc3C2(C)C)c1", "Potency": "inactive"}
{"smiles": "Cc1cccc(C(=O)OC(C)CN2CCCC2)c1", "note": "(stereo not given)", "Potency": "inactive"}
{"smiles": "Cn1c(SCC(=O)N2CCCc3ccccc32)ncc(C(=O)Nc2ccc(F)cc2)c1=O", "Potency": "inactive"}
{"smiles": "CCOc1ccc(C2c3[nH]c4ccccc4c3CCN2Cc2cccn2-c2ncccn2)cc1", "note": "(stereo not given)", "Potency": "44.7 µM (active)"}
{"smiles": "CCCCc1nn2c(=O)cc(COC(=O)c3ccc(NC(=O)c4ccccc4C)cc3)nc2s1", "Potency": "inactive"}
{"smiles": "CC(C)CCNc1nc(N2CCCC2)c2c(c1C#N)CCN(C)C2", "Potency": "44.7 µM (active)"}
{"smiles": "COc1cc(N2CCCC2)c(OC)cc1/C=C(/C#N)c1cccc(Br)c1", "Potency": "17.8 µM (active)"}
{"smiles": "O=C(CSc1nc(=O)[nH]c2c1CCCC2)Nc1cc(C(F)(F)F)ccc1Cl", "Potency": "inactive"}
{"smiles": "CCOC(=O)c1c(NC(=O)CSc2nccc(=O)[nH]2)sc(C)c1C", "Potency": "inactive"}
{"smiles": "Cc1ccc2nc(COc3ccc(NC(=O)COc4ccccc4F)cc3)cc(=O)n2c1", "Potency": "inactive"}
{"smiles": "O=C(CN1CCSCC1)N/N=C/c1ccc(F)cc1F", "Potency": "10 µM (active)"}
{"smiles": "O=C(Nc1nnc(Cc2ccc(Cl)cc2)s1)c1ccncc1", "Potency": "inactive"}
{"smiles": "C=CCOc1cccc(C2NC(=O)c3ccccc3O2)c1", "note": "(stereo not given)", "Potency": "inactive"}
{"smiles": "O=C(CN1CCN(C(=O)c2ccco2)CC1)Nc1ccc(Cl)c(C(F)(F)F)c1", "Potency": "inactive"}
{"smiles": "CCOC(=O)c1cccc(NC(=O)c2cc(S(=O)(=O)N3CCCC(C)C3)cn2C)c1", "note": "(stereo not given)", "Potency": "inactive"}
{"smiles": "Cc1ccc(N2CC(C(=O)Nc3ccc(S(=O)(=O)N4CCCC4)cc3)CC2=O)cc1C", "note": "(stereo not given)", "Potency": "inactive"}
{"smiles": "CC(=O)Nc1ccc(NS(=O)(=O)c2ccc3c(c2)NC(=O)CC(=O)N3)cc1", "Potency": "inactive"}
{"smiles": "COC(=O)c1ccc(COc2ccc(/C=N/NC(=O)C(=O)Nc3ccc(OC)cc3)cc2OC)o1", "Potency": "inactive"}
{"smiles": "CCOC(=O)CSc1ncc(-c2cccc(Cl)c2)cn1", "Potency": "inactive"}
{"smiles": "CC(C)Cn1c(C2CC(=O)N(c3ccccc3Cl)C2)nc2ccccc21", "note": "(stereo not given)", "Potency": "inactive"}
{"smiles": "Cc1ccc(OCCSc2nc(C)c(Cc3ccccc3)c(=O)[nH]2)cc1", "Potency": "inactive"}
{"smiles": "CCOc1ccc(S(=O)(=O)c2cn(Cc3ccccc3)c3ccc(OCC)cc3c2=O)cc1", "Potency": "inactive"}
{"smiles": "COc1ccc(OC)c(Nc2nc(-c3ccc(O)c(O)c3)cs2)c1", "Potency": "10 µM (active)"}
